Reference: ChEMBL document CHEMBL1157539, “Thousands of chemical starting points for antimalarial lead identification” (Nature, 2010)

What was measured:
Assay type in all cases: functional
Plasmodium falciparum [1] = assay: GSK_TCMDC: Inhibition of Plasmodium falciparum 3D7 in whole red blood cells, using parasite LDH activity as an index of growth. Test compounds present at 2uM
Plasmodium falciparum [2] = assay: GSK_TCMDC: Inhibition of Plasmodium falciparum Dd2 in whole red blood cells, using parasite LDH activity as an index of growth. Test compounds present at 2uM
HepG2 = assay: GSK_TCMDC: Percent inhibition of human HepG2 cell line. Test compounds present at 10uM.

| SMILES | Inhibition (Plasmodium falciparum [1]) [%] | Inhibition (Plasmodium falciparum [2]) [%] | Inhibition (HepG2) [%] |
| --- | --- | --- | --- |
| CN(C)C(CNC(=O)c1cc(-c2ccncc2)c(-c2cc3ccccc3[nH]2)o1)c1ccccc1.O=C(O)C(F)(F)F (stereo not given) | 96 | 62 | 3 |
| COc1cccc(CCc2cccc(CNC(C)=O)c2)c1 | 88 | 0 | 2 |
| CCc1cn2c3c(cc(C(=O)N[C@@H](Cc4ccccc4)[C@H](O)CNC(C)(C)c4cccc(OC)c4)cc13)N(C)S(=O)(=O)C2.O=CO | 98 | 99 | 27 |
| COc1ccc2ncc(F)c(CCN3CCC(CNCc4cccc5c4OCO5)CC3)c2n1.Cl | 93 | 37 | 39 |
| Nc1ncc(-c2ccc3nccc(-c4ccncc4)c3c2)cc1S(=O)(=O)N1CCCCC1 | 100 | 100 | 25 |
| CCc1cn2c3c(cc(C(=O)N[C@@H](Cc4ccccc4)[C@H](O)CNC(C)(C)CCCC(C)C)cc13)N(C)S(=O)(=O)C2.O=CO | 98 | 98 | 71 |
| O=C(NCCCCN1CCC(c2c[nH]c3ccccc23)CC1)c1ccc(-c2ccc(C(F)(F)F)cc2)cc1 | 98 | 22 | 34 |
| CC(C)(C)C(Cn1ccnc1)NCc1c[nH]nc1-c1ccc(-c2ccccc2)cc1 (stereo not given) | 98 | 69 | 15 |
| O=C(Nc1ccc(Cl)cc1)c1ccc(S(=O)(=O)NCC2CCN(CC3CCCCC3)CC2)cc1.O=C(O)C(F)(F)F | 93 | 8 | 40 |
| Cc1c(-c2ccc(C(=O)NC3CC(C)(C)NC(C)(C)C3)cc2)[nH]c2cc(Cl)c(Cl)cc12 | 98 | 68 | 34 |
